The record followed here is ChEMBL document CHEMBL3988442, “University of Dundee, Small-Polar-MMV Screening Library” (2021).

Holding throughout (design): scale not given: direction of the effect not stated beside the values
For test [1], the target named is Protein translocase subunit SecA (Escherichia coli (strain K12)) (UniProt P10408). The test can be described thus: Assay to Identify E. coli SecA ATPase Inhibitors. It is filed as functional. As to conditions: 30 µM.
Test [2] has as its target T1, Ubiquitin-activating enzyme e1, putative (Leishmania donovani (strain BPK282A1)) (UniProt E9BSI1).
T1 sequence (whole entry): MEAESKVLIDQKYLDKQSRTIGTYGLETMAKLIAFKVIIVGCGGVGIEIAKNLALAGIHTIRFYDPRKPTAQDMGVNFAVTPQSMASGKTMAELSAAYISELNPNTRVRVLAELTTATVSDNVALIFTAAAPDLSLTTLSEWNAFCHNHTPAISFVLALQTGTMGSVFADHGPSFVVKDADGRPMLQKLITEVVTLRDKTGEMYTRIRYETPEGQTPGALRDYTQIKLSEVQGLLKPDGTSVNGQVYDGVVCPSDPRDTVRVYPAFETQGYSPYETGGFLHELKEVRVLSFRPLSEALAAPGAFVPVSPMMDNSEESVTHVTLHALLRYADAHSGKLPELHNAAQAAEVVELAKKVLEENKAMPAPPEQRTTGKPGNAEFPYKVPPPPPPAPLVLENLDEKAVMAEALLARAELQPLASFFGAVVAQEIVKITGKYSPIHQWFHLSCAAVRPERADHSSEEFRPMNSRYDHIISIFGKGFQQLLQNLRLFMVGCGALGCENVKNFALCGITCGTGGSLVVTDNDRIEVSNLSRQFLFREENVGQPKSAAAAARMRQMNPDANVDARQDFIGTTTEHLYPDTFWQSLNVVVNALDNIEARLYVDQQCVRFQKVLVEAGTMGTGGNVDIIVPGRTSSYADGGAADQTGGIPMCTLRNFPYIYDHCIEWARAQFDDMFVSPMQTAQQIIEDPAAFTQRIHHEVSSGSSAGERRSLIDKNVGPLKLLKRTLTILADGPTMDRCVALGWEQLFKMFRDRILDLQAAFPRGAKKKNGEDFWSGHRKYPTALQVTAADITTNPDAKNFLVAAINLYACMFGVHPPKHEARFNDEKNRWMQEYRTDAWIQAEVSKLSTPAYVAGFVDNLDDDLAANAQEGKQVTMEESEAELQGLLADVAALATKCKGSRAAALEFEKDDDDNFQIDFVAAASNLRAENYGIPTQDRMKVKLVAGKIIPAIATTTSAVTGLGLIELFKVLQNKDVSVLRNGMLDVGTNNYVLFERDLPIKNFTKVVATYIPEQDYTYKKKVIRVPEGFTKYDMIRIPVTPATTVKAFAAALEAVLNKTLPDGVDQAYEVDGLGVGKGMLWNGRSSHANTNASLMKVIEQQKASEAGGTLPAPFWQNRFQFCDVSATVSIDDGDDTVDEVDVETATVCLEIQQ
The test can be described thus: Leishmania donovani Ubiquitin Activating Enzyme (LdE1). It is filed as functional. As to conditions: 30 µM.

Test [3] deals with AMP-activated protein kinase, AMPK (Homo sapiens) (UniProt P54646+O43741+P54619+Q9UGJ0+Q9Y478+Q13131+Q9UGI9). The test can be described thus: AMP-dependent Kinase enzyme assay. An in vitro enzyme assay that detects ADP turnover that is directly proportional to AMPK activity. This uses naive AMPK that is activated during the assay with MK-8722. As to conditions: 30 µM. Type of test: functional.

The target of test [4] is Sialic acid-binding Ig-like lectin 9 (Homo sapiens) (UniProt Q9Y336). As to the kind of experiment: Hs-Siglec9 ALPHAscreen SOP 20170721. As to conditions: 10 µM.
Another test relates to Trypanosoma cruzi. As to the kind of experiment: Trypanosoma cruzi phosphomannomutase and mannose-1-phosphate guanylyltransferase assay. Type of test: functional. As to conditions: 10 µM.
For test [5], the target named is T2, Arginase-2, mitochondrial (Homo sapiens) (UniProt P78540).
T2 sequence (whole entry): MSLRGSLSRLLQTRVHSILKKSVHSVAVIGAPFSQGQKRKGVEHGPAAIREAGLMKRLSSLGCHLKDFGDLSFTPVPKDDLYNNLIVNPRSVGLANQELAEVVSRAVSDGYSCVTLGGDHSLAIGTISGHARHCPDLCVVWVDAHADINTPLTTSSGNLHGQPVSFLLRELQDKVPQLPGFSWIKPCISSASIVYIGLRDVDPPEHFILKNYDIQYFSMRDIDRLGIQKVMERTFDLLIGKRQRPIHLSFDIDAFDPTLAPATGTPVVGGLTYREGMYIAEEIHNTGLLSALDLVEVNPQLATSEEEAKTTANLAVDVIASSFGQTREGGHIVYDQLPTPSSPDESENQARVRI
The test can be described thus: in vitro enzyme assay to detect the production of urea directly proportional to the activity of Arginase II. Note: in the data most compounds retested in dose-response had high values. It is filed as functional. As to conditions: 33.3 µM.

The target of test [6] is T3, Proteasome subunit beta (Trypanosoma cruzi) (UniProt O96673).
T3 sequence (whole entry): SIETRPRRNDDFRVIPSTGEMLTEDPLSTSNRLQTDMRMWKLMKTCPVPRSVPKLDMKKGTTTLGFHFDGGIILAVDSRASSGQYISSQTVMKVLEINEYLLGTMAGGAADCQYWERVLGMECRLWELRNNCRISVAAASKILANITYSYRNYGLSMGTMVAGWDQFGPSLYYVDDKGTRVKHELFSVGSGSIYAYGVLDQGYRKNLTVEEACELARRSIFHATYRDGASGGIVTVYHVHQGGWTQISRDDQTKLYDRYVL
The test can be described thus: Trypanosoma cruzi proteasome chymotrypsin-like activity (TcProtChymo) assay. Note: in the data most compounds retested in dose-response had high values. Type of test: functional. As to conditions: 9.37 µM.

The species entered for a further test is Homo sapiens. As to the kind of experiment: To identify inhibition of the IFN signalling (Jak-Stat) pathway via expression of an eGFP reporter gene under the control of an IFN-stimulated response element (ISRE) containing MxA promoter. It is filed as functional. As to conditions: 30 µM.
The target of test [7] is T4, Tyrosyl-tRNA synthetase, putative (Trypanosoma cruzi (strain CL Brener)) (UniProt Q4DSP6).
T4 sequence (whole entry): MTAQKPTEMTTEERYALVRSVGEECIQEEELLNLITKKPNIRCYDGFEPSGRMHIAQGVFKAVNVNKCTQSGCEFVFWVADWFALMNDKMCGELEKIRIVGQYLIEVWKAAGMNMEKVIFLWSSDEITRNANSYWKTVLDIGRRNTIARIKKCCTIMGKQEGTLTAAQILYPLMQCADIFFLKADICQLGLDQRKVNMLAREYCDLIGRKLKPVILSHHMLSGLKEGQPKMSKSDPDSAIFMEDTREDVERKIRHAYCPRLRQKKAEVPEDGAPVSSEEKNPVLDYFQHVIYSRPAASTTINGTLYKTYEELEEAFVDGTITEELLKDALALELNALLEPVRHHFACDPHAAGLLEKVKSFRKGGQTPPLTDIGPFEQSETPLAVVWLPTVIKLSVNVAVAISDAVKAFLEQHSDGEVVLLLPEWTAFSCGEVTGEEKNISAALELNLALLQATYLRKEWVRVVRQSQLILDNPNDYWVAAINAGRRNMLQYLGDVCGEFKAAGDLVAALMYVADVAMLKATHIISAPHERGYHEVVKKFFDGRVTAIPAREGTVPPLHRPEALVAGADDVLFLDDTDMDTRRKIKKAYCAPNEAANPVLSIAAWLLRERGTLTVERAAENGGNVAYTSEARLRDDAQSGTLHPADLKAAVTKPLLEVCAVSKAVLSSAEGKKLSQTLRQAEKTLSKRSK
The test can be described thus: Trypanosoma cruzi tyrosyl tRNA synthetase (TcYRS) _High Tyrosine SOP. Note: in the data most compounds retested in dose-response had high values. Type of test: functional. As to conditions: 30 µM.

Test [8] addresses T4, Tyrosyl-tRNA synthetase, putative (Trypanosoma cruzi (strain CL Brener)). The test can be described thus: Trypanosoma cruzi tyrosyl tRNA synthetase (TcYRS) SOP. Type of test: functional. As to conditions: 30 µM.
Test [9] addresses Chromo domain-containing protein 1 (Saccharomyces cerevisiae (strain ATCC 204508 / S288c) (Baker's yeast)) (UniProt P32657). As to the kind of experiment: ScCHD-1 Enzyme Inhibition Assay. Note: in the data most compounds retested in dose-response had high values. Type of test: functional. As to conditions: 30 µM.

For some assays here: Measured potencies and affinities stand elsewhere.

Sequence of Protein translocase subunit SecA (Escherichia coli (strain K12)) (P10408 whole entry): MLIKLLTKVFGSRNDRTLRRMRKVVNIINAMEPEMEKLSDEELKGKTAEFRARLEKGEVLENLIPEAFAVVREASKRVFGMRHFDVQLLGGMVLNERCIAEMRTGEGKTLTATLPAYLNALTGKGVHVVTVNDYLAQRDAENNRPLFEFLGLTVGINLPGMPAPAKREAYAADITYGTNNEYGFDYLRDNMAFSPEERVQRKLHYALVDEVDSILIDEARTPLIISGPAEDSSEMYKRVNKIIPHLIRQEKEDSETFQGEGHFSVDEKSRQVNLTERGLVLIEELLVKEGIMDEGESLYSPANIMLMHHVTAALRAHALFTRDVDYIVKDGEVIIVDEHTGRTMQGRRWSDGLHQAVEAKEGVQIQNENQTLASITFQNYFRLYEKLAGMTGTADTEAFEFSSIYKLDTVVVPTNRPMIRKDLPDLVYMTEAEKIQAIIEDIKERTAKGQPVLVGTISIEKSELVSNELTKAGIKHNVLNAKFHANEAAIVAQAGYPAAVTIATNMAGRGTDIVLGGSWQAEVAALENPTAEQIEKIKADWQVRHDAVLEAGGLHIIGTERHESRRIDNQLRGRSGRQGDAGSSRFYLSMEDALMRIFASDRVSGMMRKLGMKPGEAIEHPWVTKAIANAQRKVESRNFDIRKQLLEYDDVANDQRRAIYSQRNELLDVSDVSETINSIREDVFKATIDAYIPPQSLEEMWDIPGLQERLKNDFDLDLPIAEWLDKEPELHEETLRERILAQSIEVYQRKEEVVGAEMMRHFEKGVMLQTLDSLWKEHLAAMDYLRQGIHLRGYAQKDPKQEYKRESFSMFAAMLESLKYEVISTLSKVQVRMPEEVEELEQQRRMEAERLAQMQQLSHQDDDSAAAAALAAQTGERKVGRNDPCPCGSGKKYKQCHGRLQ
Sequence of Sialic acid-binding Ig-like lectin 9 (Homo sapiens) (Q9Y336 whole entry): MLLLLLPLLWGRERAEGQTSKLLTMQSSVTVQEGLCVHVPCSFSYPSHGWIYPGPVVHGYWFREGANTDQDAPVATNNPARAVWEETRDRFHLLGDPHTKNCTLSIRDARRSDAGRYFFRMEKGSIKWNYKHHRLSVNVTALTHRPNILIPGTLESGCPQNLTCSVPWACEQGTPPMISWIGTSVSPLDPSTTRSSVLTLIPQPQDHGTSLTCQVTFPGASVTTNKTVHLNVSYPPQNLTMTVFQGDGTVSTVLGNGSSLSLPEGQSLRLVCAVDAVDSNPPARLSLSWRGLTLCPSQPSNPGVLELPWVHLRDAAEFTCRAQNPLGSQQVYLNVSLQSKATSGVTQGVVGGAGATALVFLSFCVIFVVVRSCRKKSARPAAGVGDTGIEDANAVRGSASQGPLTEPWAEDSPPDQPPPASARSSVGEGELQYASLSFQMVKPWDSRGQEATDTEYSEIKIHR
Sequence of Chromo domain-containing protein 1 (Saccharomyces cerevisiae (strain ATCC 204508 / S288c) (Baker's yeast)) (P32657 whole entry, the tested form may be a part): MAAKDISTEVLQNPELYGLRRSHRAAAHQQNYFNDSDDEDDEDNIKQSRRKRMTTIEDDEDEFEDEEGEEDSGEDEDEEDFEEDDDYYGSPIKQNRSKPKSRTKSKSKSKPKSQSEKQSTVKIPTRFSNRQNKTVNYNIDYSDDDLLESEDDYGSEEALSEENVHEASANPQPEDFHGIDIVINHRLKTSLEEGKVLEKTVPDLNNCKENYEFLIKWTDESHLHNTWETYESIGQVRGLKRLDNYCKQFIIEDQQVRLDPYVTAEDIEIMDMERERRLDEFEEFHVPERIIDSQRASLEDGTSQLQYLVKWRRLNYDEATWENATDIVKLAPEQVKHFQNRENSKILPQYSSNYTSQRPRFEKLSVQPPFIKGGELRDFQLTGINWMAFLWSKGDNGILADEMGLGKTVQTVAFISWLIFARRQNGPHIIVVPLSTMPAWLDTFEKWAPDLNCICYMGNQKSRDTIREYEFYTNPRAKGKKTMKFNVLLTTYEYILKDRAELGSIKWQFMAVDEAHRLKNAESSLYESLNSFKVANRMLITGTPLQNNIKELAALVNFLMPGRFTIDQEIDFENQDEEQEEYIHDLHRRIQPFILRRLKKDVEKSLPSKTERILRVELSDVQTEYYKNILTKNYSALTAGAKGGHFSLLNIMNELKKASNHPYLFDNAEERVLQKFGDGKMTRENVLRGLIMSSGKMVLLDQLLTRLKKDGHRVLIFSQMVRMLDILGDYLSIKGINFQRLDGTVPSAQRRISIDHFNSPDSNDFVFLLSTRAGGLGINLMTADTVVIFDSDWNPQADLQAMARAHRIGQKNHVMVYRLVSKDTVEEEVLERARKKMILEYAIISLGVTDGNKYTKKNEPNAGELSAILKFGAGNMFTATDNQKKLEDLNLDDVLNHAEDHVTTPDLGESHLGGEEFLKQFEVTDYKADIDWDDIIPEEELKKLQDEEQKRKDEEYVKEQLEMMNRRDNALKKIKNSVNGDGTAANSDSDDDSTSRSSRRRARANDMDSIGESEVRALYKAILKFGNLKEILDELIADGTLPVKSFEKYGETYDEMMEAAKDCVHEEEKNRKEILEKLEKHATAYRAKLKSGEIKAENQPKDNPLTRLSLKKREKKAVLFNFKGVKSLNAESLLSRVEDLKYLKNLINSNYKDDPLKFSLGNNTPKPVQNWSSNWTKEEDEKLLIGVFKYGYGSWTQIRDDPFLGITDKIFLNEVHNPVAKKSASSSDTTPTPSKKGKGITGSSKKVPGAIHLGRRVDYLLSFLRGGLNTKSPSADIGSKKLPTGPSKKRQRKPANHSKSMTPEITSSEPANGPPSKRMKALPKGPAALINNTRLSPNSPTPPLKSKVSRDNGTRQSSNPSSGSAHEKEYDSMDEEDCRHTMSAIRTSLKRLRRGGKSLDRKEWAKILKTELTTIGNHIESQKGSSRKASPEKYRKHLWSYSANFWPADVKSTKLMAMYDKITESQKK

Regarding `CCCc1noc(CN(C)C(=O)C2COc3ccccc3C2)n1` (configuration not stated), the Percent Effect was -2.56% in test [1]; 7.79% in test [2]; -0.0483% in [3]; 4.75% in test [4]; -3.25% in the test on Trypanosoma cruzi; -30.3% in test [5]. Besides, the Percent Effect in [6] is 14.1%; in the test filed under Homo sapiens it was -15.6%; in test [7], 5.38%; in test [8], 16.1%; in test [9], -3.26%.
As to `Cc1cc(S(=O)(=O)N2CCCc3ccc(F)cc32)sc1C(=O)O`, the Percent Effect in test [1] was -6.14%; in test [2], 0%; in [3], 3.45%; in test [4], 0.802%; with Trypanosoma cruzi it was -1.85%; in test [5], 4.69%. For the same molecule, the Percent Effect in test [6] is 1.74%; in the test listed under Homo sapiens, 12.6%; in [7] it was -23.5%; in [8], -33.3%; in test [9] it was -2.04%.
As for `Cc1cc(CN2CCN(C(=O)Nc3cccnc3)CC2)on1`, the Percent Effect was -2.38% in test [1]; 15.8% in [2]; -3.05% in test [3]; 8.98% in test [4]; -2.63% in the test with Trypanosoma cruzi; 4.6% in test [5]. In addition, the Percent Effect was 4.51% in [6]; -11.1% in the test filed under Homo sapiens; 6.37% in test [7]; 17.1% in [8]; -2.69% in [9].
For the molecule `Cc1cc(C(F)(F)F)nn1CC(C)C(=O)Nc1ccncc1` (configuration not stated), the Percent Effect is -6.4% in test [1]; 6.67% in test [2]; -0.198% in [3]; 8.65% in test [4]; 0.786% with Trypanosoma cruzi; -2.64% in [5]. For the same molecule, the Percent Effect in test [6] is 10.9%; in the test filed under Homo sapiens, 19.9%; in test [7], 1.06%; in test [8] it was -12.8%; in test [9], -5.12%.
Consider `c1cnnc(N2CCCC2CNCc2cnc(N3CCCC3)nc2)c1` (configuration not stated), for which the Percent Effect in test [1] was 0.488%; in test [2] it was -1.27%; in test [3], 13.5%; in test [4] it was 6.03%; with Trypanosoma cruzi, 1.33%; in test [5] it was 2.8%. For the same molecule, the Percent Effect is 4.8% in [6]; 16.1% in the test filed under Homo sapiens; 5.21% in test [7]; 0% in [8]; -7.82% in test [9].
In the case of `CCn1cc(NC(=O)NCC(O)CN2CCCCC2)cn1` (configuration not stated), the Percent Effect in test [1] is -2.01%; in [2] it was 5.2%; in [3], 2.67%; in test [4], 12.4%; with Trypanosoma cruzi it was 1.27%; in [5], 4%. The Percent Effect was 0.404% in test [6]; 15.9% in the test listed under Homo sapiens; 0% in test [7]; 2.35% in test [8]; -9.62% in test [9].
On to `CO[C@@H]1CCN(Cc2cnn(C)c2)[C@@H]2CN(Cc3ccco3)C[C@@H]21`, for which the Percent Effect is -5.25% in test [1]; 4% in test [2]; 5.3% in test [3]; 4.49% in [4]; -1.38% with Trypanosoma cruzi; -0.528% in test [5]. Further, the Percent Effect is 11.8% in test [6]; -13.9% in the test listed under Homo sapiens; 0% in test [7]; 2.56% in test [8]; -0.166% in test [9].
